Assay [1] deals with T1, Ephrin type-A receptor 3 (Homo sapiens) (UniProt P29320).
T1 sequence (whole entry): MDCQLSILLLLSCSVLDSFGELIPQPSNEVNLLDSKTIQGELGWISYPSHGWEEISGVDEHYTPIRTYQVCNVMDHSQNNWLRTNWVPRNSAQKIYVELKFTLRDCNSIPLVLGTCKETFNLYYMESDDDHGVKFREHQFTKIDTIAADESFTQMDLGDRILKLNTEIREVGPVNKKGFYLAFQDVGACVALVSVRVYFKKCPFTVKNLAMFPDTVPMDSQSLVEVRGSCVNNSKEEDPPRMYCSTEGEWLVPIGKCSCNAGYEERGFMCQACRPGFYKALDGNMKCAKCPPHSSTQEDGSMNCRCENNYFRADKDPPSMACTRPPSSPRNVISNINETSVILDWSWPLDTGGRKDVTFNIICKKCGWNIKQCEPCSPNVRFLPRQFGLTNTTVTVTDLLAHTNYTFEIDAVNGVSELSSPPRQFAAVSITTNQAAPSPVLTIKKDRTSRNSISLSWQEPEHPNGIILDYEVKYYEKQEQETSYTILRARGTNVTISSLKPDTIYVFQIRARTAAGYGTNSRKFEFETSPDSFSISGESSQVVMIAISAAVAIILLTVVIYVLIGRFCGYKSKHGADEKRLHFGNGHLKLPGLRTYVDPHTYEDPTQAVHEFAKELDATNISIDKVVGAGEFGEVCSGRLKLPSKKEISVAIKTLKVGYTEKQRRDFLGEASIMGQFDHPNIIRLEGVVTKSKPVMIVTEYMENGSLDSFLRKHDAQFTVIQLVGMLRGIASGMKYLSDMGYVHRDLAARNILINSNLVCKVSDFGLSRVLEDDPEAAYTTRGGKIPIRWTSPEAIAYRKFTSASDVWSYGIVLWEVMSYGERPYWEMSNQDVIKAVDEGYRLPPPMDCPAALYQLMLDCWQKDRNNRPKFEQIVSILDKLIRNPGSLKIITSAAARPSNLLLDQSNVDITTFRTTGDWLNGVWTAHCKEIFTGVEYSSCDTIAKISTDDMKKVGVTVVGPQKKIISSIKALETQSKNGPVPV
To be noted: at 10 µM.

The target of assay [2] is Ephrin type-A receptor 4 (Homo sapiens) (UniProt P54764). The note with it: at 1 µM.
The target in assay [3] is Ephrin type-A receptor 5 (Homo sapiens) (UniProt P54756). The note with it: at 1 µM.
The target in assay [4] is Ephrin type-A receptor 7 (Homo sapiens) (UniProt Q15375). The note with it: at 1 µM.
Assay [5] shares this target. To be noted: at 10 µM.
Assay [6] concerns the target T2, Ephrin type-A receptor 8 (Homo sapiens) (UniProt P29322).
T2 sequence (whole entry): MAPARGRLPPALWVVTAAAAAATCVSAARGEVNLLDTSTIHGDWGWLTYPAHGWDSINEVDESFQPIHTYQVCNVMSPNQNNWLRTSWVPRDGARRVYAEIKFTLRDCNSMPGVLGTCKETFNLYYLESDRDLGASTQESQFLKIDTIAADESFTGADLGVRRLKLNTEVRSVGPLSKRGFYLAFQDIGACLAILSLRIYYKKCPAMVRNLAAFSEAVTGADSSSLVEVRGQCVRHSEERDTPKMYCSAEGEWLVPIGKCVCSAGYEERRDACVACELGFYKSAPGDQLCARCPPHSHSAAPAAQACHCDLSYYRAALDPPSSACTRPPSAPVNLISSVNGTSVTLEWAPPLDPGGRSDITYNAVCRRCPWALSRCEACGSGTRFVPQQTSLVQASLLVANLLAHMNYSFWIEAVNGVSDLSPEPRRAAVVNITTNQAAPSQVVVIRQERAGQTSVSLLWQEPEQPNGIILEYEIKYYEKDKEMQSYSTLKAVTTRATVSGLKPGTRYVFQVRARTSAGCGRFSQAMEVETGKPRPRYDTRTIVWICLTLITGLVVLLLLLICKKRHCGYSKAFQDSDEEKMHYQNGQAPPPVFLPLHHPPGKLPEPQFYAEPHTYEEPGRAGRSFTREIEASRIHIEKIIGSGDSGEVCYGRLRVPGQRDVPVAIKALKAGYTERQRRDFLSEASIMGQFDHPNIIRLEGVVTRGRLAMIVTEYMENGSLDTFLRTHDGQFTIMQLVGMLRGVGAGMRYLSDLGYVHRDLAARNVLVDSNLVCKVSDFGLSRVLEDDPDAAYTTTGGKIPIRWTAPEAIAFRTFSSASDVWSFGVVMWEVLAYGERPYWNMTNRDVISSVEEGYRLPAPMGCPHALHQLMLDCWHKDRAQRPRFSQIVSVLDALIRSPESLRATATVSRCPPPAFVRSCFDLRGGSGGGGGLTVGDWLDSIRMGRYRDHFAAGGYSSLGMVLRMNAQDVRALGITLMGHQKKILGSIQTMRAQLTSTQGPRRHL
To be noted: at 1 µM.

Assay [7] concerns the target T2, Ephrin type-A receptor 8 (Homo sapiens). The note with it: at 10 µM.
Assay [8] deals with T3, Ephrin type-B receptor 1 (Homo sapiens) (UniProt P54762).
T3 sequence (whole entry): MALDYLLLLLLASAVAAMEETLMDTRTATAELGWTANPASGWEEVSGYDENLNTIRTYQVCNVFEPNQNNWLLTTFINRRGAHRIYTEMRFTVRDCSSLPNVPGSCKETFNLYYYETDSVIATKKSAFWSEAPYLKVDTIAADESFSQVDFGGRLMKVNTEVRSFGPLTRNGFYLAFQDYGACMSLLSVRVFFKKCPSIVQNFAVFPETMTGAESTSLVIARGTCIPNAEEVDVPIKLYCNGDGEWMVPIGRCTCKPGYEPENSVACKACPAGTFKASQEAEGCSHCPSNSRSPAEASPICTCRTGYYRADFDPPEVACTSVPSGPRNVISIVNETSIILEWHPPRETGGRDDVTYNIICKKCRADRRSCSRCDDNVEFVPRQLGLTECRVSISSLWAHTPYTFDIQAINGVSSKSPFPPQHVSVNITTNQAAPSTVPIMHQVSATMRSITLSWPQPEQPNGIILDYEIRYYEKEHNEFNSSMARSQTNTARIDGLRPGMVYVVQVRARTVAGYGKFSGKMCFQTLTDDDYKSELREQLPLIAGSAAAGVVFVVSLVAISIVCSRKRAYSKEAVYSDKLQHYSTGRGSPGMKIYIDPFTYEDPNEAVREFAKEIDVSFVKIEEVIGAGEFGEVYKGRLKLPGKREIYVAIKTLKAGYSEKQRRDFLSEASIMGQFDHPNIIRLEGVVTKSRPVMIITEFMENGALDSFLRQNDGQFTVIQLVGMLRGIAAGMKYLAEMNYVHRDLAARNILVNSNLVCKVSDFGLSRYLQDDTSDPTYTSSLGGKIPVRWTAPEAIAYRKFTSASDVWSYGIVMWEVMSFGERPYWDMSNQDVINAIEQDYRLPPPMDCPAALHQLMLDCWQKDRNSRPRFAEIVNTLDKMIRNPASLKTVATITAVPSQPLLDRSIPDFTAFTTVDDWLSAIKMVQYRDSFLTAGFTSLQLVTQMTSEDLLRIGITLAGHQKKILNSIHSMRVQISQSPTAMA
The note with it: at 1 µM.

In assay [9] the target is T3, Ephrin type-B receptor 1 (Homo sapiens). The note with it: at 10 µM.

Ephrin type-A receptor 7 (Homo sapiens), sequence (Q15375 28-998 limits assumed): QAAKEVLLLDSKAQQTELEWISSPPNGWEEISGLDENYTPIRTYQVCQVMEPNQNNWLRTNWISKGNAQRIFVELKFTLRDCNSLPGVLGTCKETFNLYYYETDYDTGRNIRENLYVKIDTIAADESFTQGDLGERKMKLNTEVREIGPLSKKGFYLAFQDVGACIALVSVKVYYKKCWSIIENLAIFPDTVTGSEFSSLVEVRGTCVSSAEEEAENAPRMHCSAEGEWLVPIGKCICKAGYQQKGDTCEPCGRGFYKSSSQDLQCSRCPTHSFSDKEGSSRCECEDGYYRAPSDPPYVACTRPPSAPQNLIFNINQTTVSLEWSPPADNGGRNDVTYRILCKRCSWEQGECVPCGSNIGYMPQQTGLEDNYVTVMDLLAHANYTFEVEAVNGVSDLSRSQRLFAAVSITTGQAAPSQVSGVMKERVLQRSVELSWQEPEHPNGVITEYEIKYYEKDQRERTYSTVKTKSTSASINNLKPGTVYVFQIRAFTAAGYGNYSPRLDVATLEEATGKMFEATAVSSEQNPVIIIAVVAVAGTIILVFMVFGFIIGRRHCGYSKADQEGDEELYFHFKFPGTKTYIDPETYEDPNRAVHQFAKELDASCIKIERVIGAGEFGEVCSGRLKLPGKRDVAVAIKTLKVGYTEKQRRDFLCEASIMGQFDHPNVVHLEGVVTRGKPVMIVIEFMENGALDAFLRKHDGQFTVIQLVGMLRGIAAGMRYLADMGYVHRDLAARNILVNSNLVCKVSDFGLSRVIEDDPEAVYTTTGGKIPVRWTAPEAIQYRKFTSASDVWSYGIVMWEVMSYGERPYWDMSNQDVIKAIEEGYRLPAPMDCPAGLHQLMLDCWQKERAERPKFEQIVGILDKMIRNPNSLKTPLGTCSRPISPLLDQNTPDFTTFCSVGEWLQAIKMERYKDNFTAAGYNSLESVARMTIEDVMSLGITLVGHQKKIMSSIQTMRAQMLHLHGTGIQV
Ephrin type-A receptor 5 (Homo sapiens), sequence (P54756 whole entry): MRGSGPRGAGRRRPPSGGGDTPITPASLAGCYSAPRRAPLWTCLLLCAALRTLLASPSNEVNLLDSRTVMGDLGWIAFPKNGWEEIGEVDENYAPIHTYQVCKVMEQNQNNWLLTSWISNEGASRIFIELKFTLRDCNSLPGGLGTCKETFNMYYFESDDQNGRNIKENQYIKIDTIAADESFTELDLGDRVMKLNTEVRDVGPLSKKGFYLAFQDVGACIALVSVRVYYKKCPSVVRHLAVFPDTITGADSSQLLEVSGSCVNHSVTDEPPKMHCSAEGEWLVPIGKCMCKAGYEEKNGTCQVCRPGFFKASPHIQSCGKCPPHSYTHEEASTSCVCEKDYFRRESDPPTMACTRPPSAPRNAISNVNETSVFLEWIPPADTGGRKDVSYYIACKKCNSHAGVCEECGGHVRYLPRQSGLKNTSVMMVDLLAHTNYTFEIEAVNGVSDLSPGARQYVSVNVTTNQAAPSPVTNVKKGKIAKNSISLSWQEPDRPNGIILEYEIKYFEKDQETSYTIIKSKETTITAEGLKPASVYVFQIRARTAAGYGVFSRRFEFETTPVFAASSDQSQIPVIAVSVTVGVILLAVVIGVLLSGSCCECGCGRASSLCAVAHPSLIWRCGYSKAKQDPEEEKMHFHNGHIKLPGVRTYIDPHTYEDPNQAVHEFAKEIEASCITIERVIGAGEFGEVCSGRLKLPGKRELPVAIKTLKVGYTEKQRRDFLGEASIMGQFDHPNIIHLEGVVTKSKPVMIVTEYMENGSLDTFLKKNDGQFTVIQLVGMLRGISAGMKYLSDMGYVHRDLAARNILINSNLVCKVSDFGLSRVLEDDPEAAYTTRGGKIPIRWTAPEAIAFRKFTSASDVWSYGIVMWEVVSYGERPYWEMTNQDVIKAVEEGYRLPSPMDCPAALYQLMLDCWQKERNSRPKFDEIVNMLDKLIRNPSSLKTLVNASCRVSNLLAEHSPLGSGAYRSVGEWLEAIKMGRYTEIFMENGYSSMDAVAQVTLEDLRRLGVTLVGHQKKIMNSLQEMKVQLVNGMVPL
Ephrin type-A receptor 4 (Homo sapiens), sequence (P54764 whole entry): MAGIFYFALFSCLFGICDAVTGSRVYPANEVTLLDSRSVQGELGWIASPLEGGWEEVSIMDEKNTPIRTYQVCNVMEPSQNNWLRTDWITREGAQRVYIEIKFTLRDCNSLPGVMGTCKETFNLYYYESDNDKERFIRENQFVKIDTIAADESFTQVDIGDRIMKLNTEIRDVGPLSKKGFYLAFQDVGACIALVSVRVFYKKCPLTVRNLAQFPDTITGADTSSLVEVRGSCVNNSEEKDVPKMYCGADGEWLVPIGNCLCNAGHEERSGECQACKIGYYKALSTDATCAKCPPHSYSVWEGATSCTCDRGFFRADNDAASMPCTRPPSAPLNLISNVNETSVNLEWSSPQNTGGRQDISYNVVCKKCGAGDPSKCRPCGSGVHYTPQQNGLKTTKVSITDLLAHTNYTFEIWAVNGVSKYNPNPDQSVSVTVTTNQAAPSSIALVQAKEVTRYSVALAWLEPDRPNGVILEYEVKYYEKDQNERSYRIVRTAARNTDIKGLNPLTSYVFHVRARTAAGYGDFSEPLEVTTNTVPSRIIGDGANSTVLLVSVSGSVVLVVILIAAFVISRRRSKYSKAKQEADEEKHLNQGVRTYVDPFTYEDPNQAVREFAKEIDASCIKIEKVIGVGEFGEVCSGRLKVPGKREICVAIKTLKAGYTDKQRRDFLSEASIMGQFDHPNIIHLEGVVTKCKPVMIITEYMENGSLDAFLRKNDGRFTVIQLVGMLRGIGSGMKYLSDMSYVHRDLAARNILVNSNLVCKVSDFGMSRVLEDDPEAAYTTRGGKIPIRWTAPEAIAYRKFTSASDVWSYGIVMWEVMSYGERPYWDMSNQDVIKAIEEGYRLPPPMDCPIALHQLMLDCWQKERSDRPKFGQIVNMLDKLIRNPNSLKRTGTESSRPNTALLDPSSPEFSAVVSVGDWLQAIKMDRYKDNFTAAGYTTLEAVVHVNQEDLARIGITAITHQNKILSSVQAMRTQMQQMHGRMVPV

One may read the residual activity as the signal under treatment as a percentage of the control signal. In the case of `C[C@@H](N)[C@H]1CC[C@H](C(=O)Nc2ccncc2)CC1`, the residual activity in assay [1] was determined as 97%; in [2], 95%; in [3], 84%; in [4] it was 96%; in assay [5], 90%; in [6], 105%. The results for the residual activity in assay [7], in [8] and in assay [9] were 108%, 101% and 99%, respectively.

The record behind these values is ChEMBL document CHEMBL2218924, “A broad activity screen in support of a chemogenomic map for kinase signalling research and drug discovery” (Biochem J, 2013).
